The text below walks through data of the supplement of paper PMC12297408.

The experiment concerns Plasmodium falciparum NF54/iGP1_RE9H ulg8 stage V gametocytes. Put plainly: gametocyte viability (luciferase signal relative to DMSO control) (% of DMSO control); higher = less gametocytocidal activity, active = 50 or less. The conditions noted are these: exposure time: 72 h. The method in brief:
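NF54/iGP1_RE9Hulg8 stage V gametocytes (day 12; ~2.5% gametocytemia, 3% hematocrit) were incubated with compounds at 10 µM or 1 µM final, in one well each, for 72 h at 37 °C in medium with 0.5% Albumax II. Luminescence after D-luciferin addition was read on an IVIS Lumina II. Viability refers to the mean of plate DMSO vehicle wells.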

A number with no mark means an inactive call.

For the compound `CN(C)C/C=C/C(=O)Nc1cc2c(Nc3ccc(F)c(Cl)c3)ncnc2cc1O[C@H]1CCOC1` [Afatinib (BIBW2992)], the gametocyte viability is, setting by setting: (concentration: 1 µM) 92; (concentration: 10 µM) 93.5.

Regarding `Oc1cc(O)cc(/C=C/c2ccc(O)c(O)c2)c1` [Piceatannol], the gametocyte viability (concentration: 1 µM) was 70.4 and the gametocyte viability (concentration: 10 µM) was 38.4 (active).

On to `COc1cc2nccc(Oc3ccc(NC(=O)Nc4ccc(F)cc4F)c(F)c3)c2cc1OC`, for which the gametocyte viability runs as follows: (concentration: 1 µM) 94.9; (concentration: 10 µM) 85.

As for `COc1cccc2cc(-c3nc([C@H]4CC[C@H](C(=O)O)CC4)n4ncnc(N)c34)[nH]c12`, the gametocyte viability is, setting by setting: (concentration: 1 µM) 108; (concentration: 10 µM) 109.

Take `Nc1ncnc2c1c(-c1cnc3[nH]ccc3c1)nn2C1CCCC1`: the gametocyte viability runs as follows: (concentration: 1 µM) 101; (concentration: 10 µM) 116.

As to `CNC(=O)Nc1ccc(-c2nc(N3CC4CCC(C3)O4)c3cnn(C4CCC5(CC4)OCCO5)c3n2)cc1`, the gametocyte viability was 103 (concentration: 1 µM) and 108 (concentration: 10 µM).

Turning to `COc1cc(C=C(C#N)C(N)=O)cc(CSc2nc3ccccc3s2)c1O`, the gametocyte viability runs as follows: (concentration: 1 µM) 111; (concentration: 10 µM) 113.

Consider `Cc1ccc(NC(=O)c2cccc(N(C)C)c2)cc1NC(=O)c1ccc(O)cc1`, for which the gametocyte viability was 95.9 (concentration: 1 µM) and 95.6 (concentration: 10 µM).

Take `CO[C@@H](C(=O)N1Cc2[nH]nc(NC(=O)c3ccc(N4CCN(C)CC4)cc3)c2C1)c1ccccc1`: the gametocyte viability is, setting by setting: (concentration: 1 µM) 89.5; (concentration: 10 µM) 71.6.

Turning to `CC(C)c1cnn2c(NCc3ccccc3)cc(NCCCCCCN)nc12`, the gametocyte viability was 102 (concentration: 1 µM) and 86.5 (concentration: 10 µM).

Regarding `CC(C)(C)n1nc(-c2ccc(Cl)cc2)c2c(N)ncnc21`, the gametocyte viability by setting is: (concentration: 1 µM) 97; (concentration: 10 µM) 99.4.
